Assay results reported in ChEMBL document CHEMBL3988442, “University of Dundee, Small-Polar-MMV Screening Library” (2021).
The whole screen tested about 48,000 compounds, of which about 13,000 (27%) showed an effect of 50% or more. The list shows a part of the results.

Each compound was assayed on Wolbachia pipientis (assay: Anti-Wolbachia Cell-Based Screen). Conditions: 5 µM.
Format: functional
Design: scale not given: in the data most compounds retested in dose-response had high values
`O=C1CC2(CCN(Cc3ccc(-c4ccn[nH]4)s3)CC2)CN1` was tested, and the “Percent Effect” value was -9.036%.
For `Cc1nn(C)c(N(C)C)c1CNCC(O)c1ccccc1` (stereo not given), the “Percent Effect” value was -19.87%.
For `COCCN1C(=O)CC[C@]12CC[C@@H](NC(=O)c1cc(C)on1)CC2`, the “Percent Effect” value was -11.81%.
For `Cn1cc(Cl)cc1C(=O)N1CCC2(CCCN(CC3CC3)C2=O)C1` (stereo not given), the “Percent Effect” value was -20.81%.
`CN(C)CCN1C[C@@H]2CN(C(=O)C3CCOC3)C[C@@H]2C1=O.O=C(O)C(F)(F)F` (stereo not given in full) was tested, and the “Percent Effect” value was -5.233%.
For `Cc1ccc(C(=O)N2C[C@@H]3CC[C@H](C2)N(CC2CCC2)C3)s1`, the “Percent Effect” value was -1.222%.
In the case of `Cc1ccc(C(=O)N2CCC(=O)N(CC3CC3)C(C(C)C)C2)c(=O)[nH]1` (stereo not given), the “Percent Effect” value was 0.658%.
In the case of `CNC(=O)C(C)(C)NC(=O)c1cc(OCC2CCC2)cc(C(=O)OC)c1`, the “Percent Effect” value was -3.572%.
`Cc1nc(-c2ccc(Cl)s2)sc1C(=O)N(C)CC(N)=O` was tested, and the “Percent Effect” value was 2.802%.
With `Cc1cccc(CN2CCCC3(CCN(c4cccnc4)C3=O)C2)n1` (stereo not given) the “Percent Effect” value was -4.562%.
In the case of `COC[C@H]1CNC(=O)[C@@H]2CCN(Cc3ccc(F)cc3)CC[C@H]12.O=C(O)C(F)(F)F`, the “Percent Effect” value was -11.52%.
In the case of `CNC(=O)CN1CCOC(c2ccccc2C(F)(F)F)C1` (stereo not given), the “Percent Effect” value was -19.7%.
In the case of `Cc1cc2cc(C(=O)N3CCN(CCO)[C@@H]4CS(=O)(=O)C[C@@H]43)ccc2o1`, the “Percent Effect” value was -0.6581%.
For `Cc1cc(NC(=O)Nc2ccc3c(ccn3CCN(C)C)c2)n(C)n1`, the “Percent Effect” value was 0.0592%.
With `COCC1CN(C(=O)Cc2ccccn2)Cc2ncnn2C1.O=C(O)C(F)(F)F` (stereo not given) the “Percent Effect” value was -1.318%.
`O=C(O)C(F)(F)F.O=C(O)C(F)(F)F.O=C(O)C(F)(F)F.c1ccc(COC[C@H]2CC[C@H]3[C@H](CCN3Cc3cccnc3)O2)nc1` was tested, and the “Percent Effect” value was -5.696%.
`CC(C)Cc1nc(CS(C)(=O)=O)n(-c2ccccn2)n1` was tested, and the “Percent Effect” value was -36.43%.
In the case of `Cc1nc2cc(C3CCN(C(=O)c4ccccn4)CC3)nn2c(O)c1C`, the “Percent Effect” value was 104%.
With `Cc1cc(C(=O)N(CCN(C)C)Cc2ccc(Cl)cc2)no1` the “Percent Effect” value was -11.55%.
With `NC(=O)c1noc(Cn2ccc3ccccc3c2=O)n1` the “Percent Effect” value was -17.09%.
In the case of `COCCN(C)C[C@H]1C[C@H](CO)CN(C(=O)c2ccc(=O)n(C)c2)C1`, the “Percent Effect” value was 90.72%.
With `CN(C)S(=O)(=O)Nc1ccc(-n2nccc2C(F)(F)F)cc1` the “Percent Effect” value was -20.66%.
With `CC(C)C(=O)N1CCCC(Cc2ccccn2)C1` (stereo not given) the “Percent Effect” value was 90.21%.
With `O=C1c2cccnc2OC(CN2CCOCC2)CN1C1CCC1` (stereo not given) the “Percent Effect” value was 113.2%.
`Cc1occc1C(=O)N1CCC2(CC1)CN(Cc1nccs1)CCO2.O=C(O)C(F)(F)F` was tested, and the “Percent Effect” value was -1.97%.
In the case of `CCc1ccc(CN2C[C@@H](c3nc(C)no3)C[C@H]3OCC[C@H]32)o1.O=C(O)C(F)(F)F`, the “Percent Effect” value was 3.351%.
In the case of `CC(=O)N1CCC(c2nc3ccc(-c4cccc(F)c4)cn3n2)CC1`, the “Percent Effect” value was 114.3%.
For `CN(Cc1ccc(F)cc1)CC1(O)CCN(C(=O)c2cccs2)C1` (stereo not given), the “Percent Effect” value was 131.3%.
For `COc1ccccc1OCC(=O)NCc1ncc(C)c(OC)c1C`, the “Percent Effect” value was 12.71%.
`CCCN1CCC(c2nc3ccc(-c4cccc(OC)c4)cn3n2)CC1.O=C(O)C(F)(F)F` was tested, and the “Percent Effect” value was 95.04%.
For `CC(C)(C)c1c[nH]c([C@@H]2COCCN2C2CCC2)n1`, the “Percent Effect” value was -8.065%.
For `CCNC(=O)CCC(=O)NC(Cc1ccccc1)c1sccc1C` (stereo not given), the “Percent Effect” value was -7.516%.
In the case of `Cc1n[nH]c(C)c1NC(=O)CN1CCCC(CNC(=O)C(C)(C)C)C1` (stereo not given), the “Percent Effect” value was 3.245%.
`CCn1ncc(S(=O)(=O)N[C@@H]2CCC[C@@H](n3ccnc3)[C@@H]2O)c1C` was tested, and the “Percent Effect” value was 136.1%.
With `CC(C(=O)NCc1ccc(N2CCCCCC2)nc1)n1cncn1` (stereo not given) the “Percent Effect” value was 118.8%.
For `O=C(O)C(F)(F)F.O=C(c1ccco1)N1CCOC2(COCCN(c3ncccn3)C2)C1` (stereo not given), the “Percent Effect” value was -16.99%.
For `CS(=O)(=O)N1C[C@@H]2CC[C@H](C1)N(C(=O)CCc1n[nH]c3c1CCCC3)C2`, the “Percent Effect” value was -4.237%.
For `O=C(CN1CCS(=O)(=O)CC1)NCc1ccccc1F`, the “Percent Effect” value was -2.021%.
In the case of `Cc1ncc(C(=O)N2CCCC(Cc3nccs3)C2)cn1` (stereo not given), the “Percent Effect” value was 96.26%.
In the case of `CCCS(=O)(=O)N1CCC(NC(=O)c2ccc(Cl)s2)CC1`, the “Percent Effect” value was 8.314%.
In the case of `Cc1nc(NS(=O)(=O)c2ccc(F)c(Br)c2)no1`, the “Percent Effect” value was -14.77%.
In the case of `COCCN1C(=O)CO[C@H]2CN(CCCc3ccccc3)C[C@H]21`, the “Percent Effect” value was -4.545%.
`CN(C)S(=O)(=O)c1ccc(-c2nc(C#N)c(NC3CCCCC3)o2)o1` was tested, and the “Percent Effect” value was 126.8%.
In the case of `CCC(C#N)NC(=O)c1sccc1OC` (stereo not given), the “Percent Effect” value was 86.18%.
In the case of `COCC(=O)N[C@H](C)c1c(-c2ccc(OC)cc2)noc1C(=O)O`, the “Percent Effect” value was -10.1%.
`Cc1nnsc1CN(C)C(=O)c1ccc(CSc2nnc[nH]2)o1` was tested, and the “Percent Effect” value was 17.62%.
For `Cc1nc(C(=O)N2CCC(Nc3cccnn3)CC2)cs1`, the “Percent Effect” value was -1.209%.
In the case of `CCOc1cc(=O)n2c(c1C(=O)OCc1ccc(OC)cc1)CCCC2`, the “Percent Effect” value was 91.51%.
For `CCCC(C#N)NC(=O)COC1CCCCC1` (stereo not given), the “Percent Effect” value was -4.378%.
In the case of `CN(C)CCN1C(=O)CCC12CCCN(C(=O)CC1CC1)CC2` (stereo not given), the “Percent Effect” value was 109.9%.
`O=S(=O)(Nc1cnc(N2CCOCC2)nc1)c1ccc(Cl)cc1` was tested, and the “Percent Effect” value was -1.506%.
For `O=C(Cc1nc(-c2ccncc2)n[nH]1)NCCCN1CCOCC1`, the “Percent Effect” value was 108.4%.
With `COCC(=O)N1CCC[C@]2(C(=O)N(C)C)CN(c3ccccn3)C[C@@H]2C1.O=C(O)C(F)(F)F` the “Percent Effect” value was -6.724%.
`O=C(NCc1nnc2n1CCCC2)N1CCc2ccccc2C1` was tested, and the “Percent Effect” value was 5.135%.
With `CC(=O)Nc1cccc(C(C)NCC2CCS(=O)(=O)CC2)c1` (stereo not given) the “Percent Effect” value was 10.2%.
For `NC(=O)C1CCN(CCc2ccc(NCc3ccsc3)cc2)CC1`, the “Percent Effect” value was -14.27%.
For `CC(C)O[C@H]1CN(Cc2cnc3c(-c4ccccc4)cnn3c2)C[C@@H]1O`, the “Percent Effect” value was 3.276%.
In the case of `O=S(=O)(N1CCC(n2cccc2)CC1)N1CCCC1c1ccco1` (stereo not given), the “Percent Effect” value was -32.64%.
For `CC(=O)N1CCC(N2CCOC[C@H]2c2nc(-c3ccccc3)c[nH]2)CC1`, the “Percent Effect” value was -17.76%.
`CCNc1ncc(C(=O)N(C)CCc2nc3cc(Cl)ccc3[nH]2)cn1` was tested, and the “Percent Effect” value was -2.741%.
For `Cc1nc(COCc2cnc3n2CCN(C(=O)C2CC2)C3C)cs1` (stereo not given), the “Percent Effect” value was -5.573%.
For `CN(C)C[C@@H]1C[C@@H]2CN(Cc3nccn3C)CC[C@@H]2N1CC1CC1`, the “Percent Effect” value was 107.7%.
`Cc1ccccc1N1CCN(C(=O)c2cnc(C3CC3)nc2)C(C)C1` (stereo not given) was tested, and the “Percent Effect” value was -6.259%.
In the case of `Cc1nc(C2CCCN2CCc2ccccn2)no1` (stereo not given), the “Percent Effect” value was 0.4664%.
In the case of `CCCS(=O)(=O)NC1CCN(c2nnc(C)c(C)c2C#N)CC1`, the “Percent Effect” value was -4.578%.
For `Cc1oc(-c2ccco2)nc1CN1CCc2cncnc2C1`, the “Percent Effect” value was 88.65%.
`Cc1[nH]ncc1C(=O)N1CCOC(c2cccs2)C1` (stereo not given) was tested, and the “Percent Effect” value was 6.058%.
With `CCc1nc(CN2CCCN(C(=O)c3ccco3)CC2)cs1` the “Percent Effect” value was 109.2%.
For `O=S(=O)(Nc1cnc(N2CCOCC2)nc1)c1ccc(C(F)(F)F)cc1`, the “Percent Effect” value was -10.38%.
With `O=C(NCCc1ccn(-c2ccccc2)n1)N1CCSCC1` the “Percent Effect” value was 87.95%.
In the case of `CN1CCOC(CNC(=O)Cc2coc(-c3ccccc3)n2)C1` (stereo not given), the “Percent Effect” value was 107.6%.
In the case of `COc1ccc(-n2ncc(C(C)NCc3cnc(SC)nc3)c2C)cc1` (stereo not given), the “Percent Effect” value was 30.41%.
In the case of `Cc1ccc2nc(N3CCN(CC(=O)NC(C)C)CC3)cc(C)c2c1`, the “Percent Effect” value was 5.586%.
In the case of `COc1ccc(CNc2nnc(CC(C)(C)C)o2)cc1C#N`, the “Percent Effect” value was -29.2%.
For `Cc1nnc(CN(C)C2CCN(c3cccc(-c4cscn4)c3)CC2)o1`, the “Percent Effect” value was -15.24%.
For `O=C(NC1(c2nc(C3CC3)no2)CCCCC1)c1cccnc1O`, the “Percent Effect” value was -6.139%.
With `Fc1ccc(OC2CCN(Cc3nnc(-c4ccco4)o3)CC2)cc1` the “Percent Effect” value was 0.5253%.
`O=C(O)C(F)(F)F.O=C([C@@H]1C[C@@H]2CCN(c3cccc(F)c3)C[C@H]2O1)N1CCCC1` was tested, and the “Percent Effect” value was 103.2%.
With `Cc1nc(C)n(C2CCCN(C(=O)Cc3cn4ccccc4n3)C2)n1` (stereo not given) the “Percent Effect” value was 141.6%.
With `C=Cn1ncc(CN2C[C@@H]3C[C@@H](O)CN3C[C@H]2Cc2ccccc2)c1C` the “Percent Effect” value was 130.9%.
With `CCNc1ncc(C(=O)NC(c2ccccc2)c2ccco2)cn1` (stereo not given) the “Percent Effect” value was -3.465%.
With `NC(=O)C1CCN(C(=O)c2cc(S(=O)(=O)N3CCCC3)cs2)CC1` the “Percent Effect” value was 4.91%.
In the case of `O=C(c1cnc(-c2ncccn2)s1)N1CCCC(n2cccn2)C1` (stereo not given), the “Percent Effect” value was 84.63%.
In the case of `Cc1noc(C)c1CN(C)C(=O)COc1cccc(C#N)c1`, the “Percent Effect” value was -12.54%.
With `N#Cc1cccc(S(=O)(=O)N(CC2CCC2)c2cn[nH]c2)c1` the “Percent Effect” value was -4.525%.
For `CCCc1nc(C)c(CNc2nc(C)nc3onc(C)c23)s1`, the “Percent Effect” value was 18.49%.
With `Cc1nn(C)c(N(C)C)c1CNCc1nnc2n1CCCCC2.Cl` the “Percent Effect” value was 5.74%.
For `CCOCc1nc2c(c(NC(CC)c3ccncc3)n1)CCNCC2` (stereo not given), the “Percent Effect” value was -23.76%.
With `CCCc1cc(N2CCCC2Cn2nc(C)cc2C)n2ncnc2n1` (stereo not given) the “Percent Effect” value was -3.923%.
In the case of `CC(=O)N1CCCC2(CCN(c3nncs3)C2)C1` (stereo not given), the “Percent Effect” value was -12.49%.
For `CC(C)CN1CC2(CCN(C(=O)C(O)c3ccccc3Cl)CC2)CC1=O` (stereo not given), the “Percent Effect” value was -2.667%.
`CC(=O)N1CCCN(C(=O)c2cnc(OC(C)C)c(Cl)c2)CC1` was tested, and the “Percent Effect” value was -53.74%.
`Cc1cccc(CN2C(=O)CC[C@@H]3[C@H]2CCN3Cc2nccn2C)n1.O=C(O)C(F)(F)F.O=C(O)C(F)(F)F.O=C(O)C(F)(F)F` was tested, and the “Percent Effect” value was 16.26%.
In the case of `CS(=O)(=O)c1ccc(-c2nc(C(=O)N3CCCC3)n3ccccc23)cc1`, the “Percent Effect” value was 91.51%.
In the case of `Cc1nc(C2CCCN(C(=O)c3sc(C)nc3C)C2)no1` (stereo not given), the “Percent Effect” value was -10.94%.
For `CCn1cnnc1CNC(=O)NC(c1ccc(OC)cc1)C1CC1` (stereo not given), the “Percent Effect” value was -3.354%.
In the case of `CCOC(=O)CCNC(=O)N1CCN(c2nc3ccccc3n2C)CC1`, the “Percent Effect” value was -6.682%.
With `Cn1ccnc1CCNC(=O)C1CCCN(Cc2cccc(F)c2)C1` (stereo not given) the “Percent Effect” value was -2.372%.
For `CC(C)C(O)CNC(=O)CCCc1ccccn1` (stereo not given), the “Percent Effect” value was -2.211%.
With `CCc1nc(CN2CCN(C(=O)C3CCCCC3)CC2)cs1` the “Percent Effect” value was 4.149%.
